Assay [1] has as its target Sphingosine kinase 1 (Homo sapiens) (UniProt Q9NYA1). The settings on record: at 1 µM.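 Also: mean SPHK1 inhibition value reported from the GSK PKIS kinase panel screen.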
Assay [2] has as its target T1, Sphingosine kinase 2 (Homo sapiens) (UniProt Q9NRA0).
T1 sequence (whole entry): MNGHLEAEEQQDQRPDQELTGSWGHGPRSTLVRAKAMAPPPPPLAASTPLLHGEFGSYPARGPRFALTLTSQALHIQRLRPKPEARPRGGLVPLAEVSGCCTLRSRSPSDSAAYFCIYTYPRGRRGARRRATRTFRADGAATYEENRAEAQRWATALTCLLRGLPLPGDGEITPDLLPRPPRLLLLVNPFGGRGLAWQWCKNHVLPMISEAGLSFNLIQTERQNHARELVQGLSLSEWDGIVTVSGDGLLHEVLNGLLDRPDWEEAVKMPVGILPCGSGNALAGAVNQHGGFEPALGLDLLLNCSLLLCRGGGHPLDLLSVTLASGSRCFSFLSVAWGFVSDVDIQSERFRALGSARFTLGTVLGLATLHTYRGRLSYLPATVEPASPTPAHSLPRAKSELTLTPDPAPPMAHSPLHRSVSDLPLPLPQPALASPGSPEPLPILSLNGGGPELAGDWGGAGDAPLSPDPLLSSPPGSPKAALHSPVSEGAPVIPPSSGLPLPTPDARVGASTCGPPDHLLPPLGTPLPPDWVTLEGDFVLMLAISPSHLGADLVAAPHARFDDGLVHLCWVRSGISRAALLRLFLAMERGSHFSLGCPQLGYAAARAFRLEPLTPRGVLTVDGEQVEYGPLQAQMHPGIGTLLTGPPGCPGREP
As to conditions: at 0.1 µM.

Assay [3] has as its target T1, Sphingosine kinase 2 (Homo sapiens). As to conditions: at 1 µM.
Assay [4] has as its target Casein kinase II subunit alpha (Homo sapiens) (UniProt P68400). The settings on record: at 0.1 µM.
The target is the same in assay [5]. As to conditions: at 1 µM.
Assay [6] concerns the target T2, Inhibitor of nuclear factor kappa-B kinase subunit alpha (Homo sapiens) (UniProt O15111).
T2 sequence (whole entry): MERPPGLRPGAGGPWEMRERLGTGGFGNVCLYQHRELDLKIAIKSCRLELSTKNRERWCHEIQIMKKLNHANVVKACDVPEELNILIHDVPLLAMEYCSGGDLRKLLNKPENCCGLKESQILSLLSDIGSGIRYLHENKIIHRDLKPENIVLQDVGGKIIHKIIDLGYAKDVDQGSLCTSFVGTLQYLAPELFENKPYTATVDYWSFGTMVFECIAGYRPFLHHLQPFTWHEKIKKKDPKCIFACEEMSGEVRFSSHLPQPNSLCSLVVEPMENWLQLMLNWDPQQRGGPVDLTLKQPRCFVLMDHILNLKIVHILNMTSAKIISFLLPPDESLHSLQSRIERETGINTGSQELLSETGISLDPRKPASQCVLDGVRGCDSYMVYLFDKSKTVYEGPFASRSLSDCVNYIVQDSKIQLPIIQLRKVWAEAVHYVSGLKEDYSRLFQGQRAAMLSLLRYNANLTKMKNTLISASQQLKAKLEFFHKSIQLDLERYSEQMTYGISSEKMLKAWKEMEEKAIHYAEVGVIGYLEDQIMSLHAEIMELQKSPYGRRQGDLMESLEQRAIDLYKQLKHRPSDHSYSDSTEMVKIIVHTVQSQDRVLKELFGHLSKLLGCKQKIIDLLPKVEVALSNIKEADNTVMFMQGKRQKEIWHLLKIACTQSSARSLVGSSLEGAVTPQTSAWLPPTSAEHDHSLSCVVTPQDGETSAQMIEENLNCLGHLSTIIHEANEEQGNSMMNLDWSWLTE
The settings on record: at 0.1 µM.

Assay [7] deals with T2, Inhibitor of nuclear factor kappa-B kinase subunit alpha (Homo sapiens). The settings on record: at 1 µM.
Assay [8] has as its target T3, Inhibitor of nuclear factor kappa-B kinase subunit beta (Homo sapiens) (UniProt O14920).
T3 sequence (whole entry): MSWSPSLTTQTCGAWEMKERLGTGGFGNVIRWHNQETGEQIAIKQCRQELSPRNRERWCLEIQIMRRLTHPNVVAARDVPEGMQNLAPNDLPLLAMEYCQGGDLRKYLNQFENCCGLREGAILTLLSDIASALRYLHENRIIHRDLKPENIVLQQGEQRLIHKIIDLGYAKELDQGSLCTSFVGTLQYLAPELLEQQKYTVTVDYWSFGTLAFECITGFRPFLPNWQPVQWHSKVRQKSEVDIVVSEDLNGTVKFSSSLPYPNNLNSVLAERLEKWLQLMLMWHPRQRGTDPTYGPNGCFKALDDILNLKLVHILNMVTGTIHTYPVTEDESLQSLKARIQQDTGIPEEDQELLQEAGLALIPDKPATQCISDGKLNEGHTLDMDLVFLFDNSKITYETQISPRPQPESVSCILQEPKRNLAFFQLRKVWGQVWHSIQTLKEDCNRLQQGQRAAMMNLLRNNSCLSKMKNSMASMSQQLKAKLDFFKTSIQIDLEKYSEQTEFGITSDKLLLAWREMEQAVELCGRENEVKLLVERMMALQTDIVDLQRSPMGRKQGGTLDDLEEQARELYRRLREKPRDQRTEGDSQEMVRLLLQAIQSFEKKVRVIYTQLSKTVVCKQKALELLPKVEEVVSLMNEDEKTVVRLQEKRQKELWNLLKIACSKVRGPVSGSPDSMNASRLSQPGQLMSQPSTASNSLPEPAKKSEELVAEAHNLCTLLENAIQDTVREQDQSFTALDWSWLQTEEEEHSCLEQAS
The settings on record: at 0.1 µM.

Assay [9] has as its target T3, Inhibitor of nuclear factor kappa-B kinase subunit beta (Homo sapiens). The settings on record: at 1 µM.
The target in assay [10] is T4, Inhibitor of nuclear factor kappa-B kinase subunit epsilon (Homo sapiens) (UniProt Q14164).
T4 sequence (whole entry): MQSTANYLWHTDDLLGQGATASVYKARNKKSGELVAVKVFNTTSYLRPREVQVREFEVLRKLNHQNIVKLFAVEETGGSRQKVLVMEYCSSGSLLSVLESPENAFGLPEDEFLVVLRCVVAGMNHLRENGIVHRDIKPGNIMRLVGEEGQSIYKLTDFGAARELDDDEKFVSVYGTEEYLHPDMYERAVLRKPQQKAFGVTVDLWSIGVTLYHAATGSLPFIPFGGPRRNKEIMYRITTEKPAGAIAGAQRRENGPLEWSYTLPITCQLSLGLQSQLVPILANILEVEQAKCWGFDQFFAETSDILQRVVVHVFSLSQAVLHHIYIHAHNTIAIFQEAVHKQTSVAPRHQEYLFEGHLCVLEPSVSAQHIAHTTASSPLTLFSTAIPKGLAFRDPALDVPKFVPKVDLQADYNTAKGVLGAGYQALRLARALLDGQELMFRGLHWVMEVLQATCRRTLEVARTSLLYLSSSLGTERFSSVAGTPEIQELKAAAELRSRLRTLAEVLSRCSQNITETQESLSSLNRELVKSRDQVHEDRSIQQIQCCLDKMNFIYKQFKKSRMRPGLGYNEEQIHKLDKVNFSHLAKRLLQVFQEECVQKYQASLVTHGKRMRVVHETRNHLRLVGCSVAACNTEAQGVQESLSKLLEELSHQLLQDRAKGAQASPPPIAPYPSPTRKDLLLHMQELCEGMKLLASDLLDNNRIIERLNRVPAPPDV
As to conditions: at 0.1 µM.

The target of assay [11] is T4, Inhibitor of nuclear factor kappa-B kinase subunit epsilon (Homo sapiens). The settings on record: at 1 µM.
The target of assay [12] is T5, Serine/threonine-protein kinase Nek1 (Homo sapiens) (UniProt Q96PY6).
T5 sequence (whole entry): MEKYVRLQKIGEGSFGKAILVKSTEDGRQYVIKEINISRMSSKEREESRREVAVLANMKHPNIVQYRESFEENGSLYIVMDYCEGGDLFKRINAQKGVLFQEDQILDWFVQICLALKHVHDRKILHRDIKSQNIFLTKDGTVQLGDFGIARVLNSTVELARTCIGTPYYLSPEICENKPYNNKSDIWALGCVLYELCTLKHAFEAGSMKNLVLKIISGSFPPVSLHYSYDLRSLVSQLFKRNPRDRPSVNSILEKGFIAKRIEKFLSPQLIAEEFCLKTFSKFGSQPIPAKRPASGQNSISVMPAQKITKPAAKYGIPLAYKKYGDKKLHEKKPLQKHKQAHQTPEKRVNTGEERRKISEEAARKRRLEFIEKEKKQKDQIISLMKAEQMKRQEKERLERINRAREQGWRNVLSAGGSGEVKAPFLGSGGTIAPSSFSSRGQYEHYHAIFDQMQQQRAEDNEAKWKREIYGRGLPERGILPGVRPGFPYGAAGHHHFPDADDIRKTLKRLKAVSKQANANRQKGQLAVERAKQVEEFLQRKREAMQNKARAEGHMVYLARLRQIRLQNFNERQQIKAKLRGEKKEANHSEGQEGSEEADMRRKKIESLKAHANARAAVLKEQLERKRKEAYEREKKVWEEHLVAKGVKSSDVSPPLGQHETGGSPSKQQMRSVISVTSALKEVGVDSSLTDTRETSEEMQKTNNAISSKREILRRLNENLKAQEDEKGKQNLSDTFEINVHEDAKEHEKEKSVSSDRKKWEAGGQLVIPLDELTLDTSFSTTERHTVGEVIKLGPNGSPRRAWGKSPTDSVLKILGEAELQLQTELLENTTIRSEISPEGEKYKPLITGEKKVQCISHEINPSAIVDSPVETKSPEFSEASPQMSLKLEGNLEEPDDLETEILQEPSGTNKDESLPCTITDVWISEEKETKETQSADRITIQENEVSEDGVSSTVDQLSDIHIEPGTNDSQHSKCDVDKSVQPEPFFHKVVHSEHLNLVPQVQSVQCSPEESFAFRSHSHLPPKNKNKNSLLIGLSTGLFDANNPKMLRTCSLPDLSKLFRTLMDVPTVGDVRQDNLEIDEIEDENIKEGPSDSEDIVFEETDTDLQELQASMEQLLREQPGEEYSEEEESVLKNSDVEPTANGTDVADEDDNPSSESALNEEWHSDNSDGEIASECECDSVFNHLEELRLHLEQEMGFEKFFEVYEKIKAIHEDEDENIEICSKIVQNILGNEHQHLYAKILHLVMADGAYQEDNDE
The settings on record: at 0.1 µM.

Assay [13] deals with T5, Serine/threonine-protein kinase Nek1 (Homo sapiens). As to conditions: at 1 µM.
Assay [14] addresses T6, Serine/threonine-protein kinase Nek2 (Homo sapiens) (UniProt P51955).
T6 sequence (whole entry): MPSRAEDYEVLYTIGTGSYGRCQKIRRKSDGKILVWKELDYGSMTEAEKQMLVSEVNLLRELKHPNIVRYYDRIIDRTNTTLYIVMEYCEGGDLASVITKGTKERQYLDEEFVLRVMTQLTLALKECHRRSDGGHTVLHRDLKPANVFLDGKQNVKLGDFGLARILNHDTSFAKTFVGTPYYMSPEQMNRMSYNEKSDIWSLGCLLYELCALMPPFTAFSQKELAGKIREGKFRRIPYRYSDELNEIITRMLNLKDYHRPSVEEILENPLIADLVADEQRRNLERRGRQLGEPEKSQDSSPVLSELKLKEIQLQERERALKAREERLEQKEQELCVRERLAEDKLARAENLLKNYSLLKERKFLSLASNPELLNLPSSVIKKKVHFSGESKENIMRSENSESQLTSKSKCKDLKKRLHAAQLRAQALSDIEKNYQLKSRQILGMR
The settings on record: at 0.1 µM.

The target in assay [15] is T6, Serine/threonine-protein kinase Nek2 (Homo sapiens). As to conditions: at 1 µM.
The target of assay [16] is Serine/threonine-protein kinase Nek6 (Homo sapiens) (UniProt Q9HC98). The settings on record: at 0.1 µM.
Serine/threonine-protein kinase Nek6 (Homo sapiens), sequence (Q9HC98 whole entry): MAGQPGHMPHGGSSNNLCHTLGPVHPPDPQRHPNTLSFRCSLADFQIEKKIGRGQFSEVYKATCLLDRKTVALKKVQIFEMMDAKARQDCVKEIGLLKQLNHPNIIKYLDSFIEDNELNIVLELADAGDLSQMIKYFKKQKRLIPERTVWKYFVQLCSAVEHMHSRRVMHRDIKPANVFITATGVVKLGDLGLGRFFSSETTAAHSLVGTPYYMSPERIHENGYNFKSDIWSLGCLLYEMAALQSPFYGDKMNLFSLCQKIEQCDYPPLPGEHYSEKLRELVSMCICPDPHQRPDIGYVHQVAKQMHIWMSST
For assay [17] the target is unchanged. The settings on record: at 1 µM.
Assay [18] addresses Serine/threonine-protein kinase Nek7 (Homo sapiens) (UniProt Q8TDX7). The settings on record: at 0.1 µM.
For assay [19] the target is unchanged. As to conditions: at 1 µM.
The target in assay [20] is T7, Serine/threonine-protein kinase Nek9 (Homo sapiens) (UniProt Q8TD19).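 Also: reported value is the mean percent inhibition of NEK9.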
T7 sequence (whole entry): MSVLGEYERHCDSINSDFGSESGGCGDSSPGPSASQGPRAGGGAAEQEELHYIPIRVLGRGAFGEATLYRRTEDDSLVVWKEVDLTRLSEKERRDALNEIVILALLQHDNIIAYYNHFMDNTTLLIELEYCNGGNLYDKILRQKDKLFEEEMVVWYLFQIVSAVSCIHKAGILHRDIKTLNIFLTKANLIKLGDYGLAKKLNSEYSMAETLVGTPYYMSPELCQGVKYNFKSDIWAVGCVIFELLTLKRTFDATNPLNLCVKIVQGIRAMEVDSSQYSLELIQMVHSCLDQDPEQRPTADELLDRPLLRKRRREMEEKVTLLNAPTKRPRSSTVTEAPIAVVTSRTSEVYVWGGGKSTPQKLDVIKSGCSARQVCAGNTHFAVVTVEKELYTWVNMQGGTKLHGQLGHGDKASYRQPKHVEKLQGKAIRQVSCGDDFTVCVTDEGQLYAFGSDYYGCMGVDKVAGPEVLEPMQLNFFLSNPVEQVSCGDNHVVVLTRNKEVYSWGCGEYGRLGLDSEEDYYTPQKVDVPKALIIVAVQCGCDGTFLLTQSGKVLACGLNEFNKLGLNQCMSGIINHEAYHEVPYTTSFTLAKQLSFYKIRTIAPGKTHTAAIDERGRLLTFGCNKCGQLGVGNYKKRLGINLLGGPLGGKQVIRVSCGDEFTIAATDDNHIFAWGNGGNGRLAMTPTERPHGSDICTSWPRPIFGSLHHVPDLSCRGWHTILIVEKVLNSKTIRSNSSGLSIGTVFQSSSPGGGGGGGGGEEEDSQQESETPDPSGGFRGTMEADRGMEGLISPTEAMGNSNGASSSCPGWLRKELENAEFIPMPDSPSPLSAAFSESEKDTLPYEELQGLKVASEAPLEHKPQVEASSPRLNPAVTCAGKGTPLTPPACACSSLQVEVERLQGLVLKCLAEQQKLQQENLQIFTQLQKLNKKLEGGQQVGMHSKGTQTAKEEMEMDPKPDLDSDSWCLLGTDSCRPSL
The settings on record: at 0.1 µM.

Inhibition data for 1 compound are collected here from ChEMBL document CHEMBL1961873, “Compounds: GSK PKIS; Assays: Nanosyn kinase panel” (2012).

What is called inhibition is the relative decrease from the control value, in per cent. Read a low inhibition as a weak effect.

Each structure is given as a SMILES string.

Serine/threonine-protein kinase Nek7 (Homo sapiens), sequence (Q8TDX7 whole entry, looked up): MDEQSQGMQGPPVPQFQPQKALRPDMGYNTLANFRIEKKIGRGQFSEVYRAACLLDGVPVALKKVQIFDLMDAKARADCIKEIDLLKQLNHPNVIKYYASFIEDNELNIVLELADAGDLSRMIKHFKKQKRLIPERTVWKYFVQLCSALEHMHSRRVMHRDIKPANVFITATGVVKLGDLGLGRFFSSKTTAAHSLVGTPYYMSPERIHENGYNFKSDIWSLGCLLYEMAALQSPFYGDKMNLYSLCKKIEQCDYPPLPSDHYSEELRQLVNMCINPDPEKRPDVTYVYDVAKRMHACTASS
Casein kinase II subunit alpha (Homo sapiens), sequence (P68400 whole entry, looked up): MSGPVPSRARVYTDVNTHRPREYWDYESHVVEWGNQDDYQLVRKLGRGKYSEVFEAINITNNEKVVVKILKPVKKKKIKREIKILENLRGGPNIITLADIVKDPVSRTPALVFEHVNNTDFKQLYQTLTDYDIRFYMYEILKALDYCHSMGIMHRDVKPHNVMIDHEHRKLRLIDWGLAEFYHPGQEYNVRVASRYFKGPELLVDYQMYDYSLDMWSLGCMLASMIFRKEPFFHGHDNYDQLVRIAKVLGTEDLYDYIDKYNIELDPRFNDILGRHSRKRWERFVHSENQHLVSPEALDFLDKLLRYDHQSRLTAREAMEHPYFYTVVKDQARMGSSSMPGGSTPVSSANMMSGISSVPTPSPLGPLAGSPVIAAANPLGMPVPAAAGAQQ
Sphingosine kinase 1 (Homo sapiens), sequence (Q9NYA1 whole entry): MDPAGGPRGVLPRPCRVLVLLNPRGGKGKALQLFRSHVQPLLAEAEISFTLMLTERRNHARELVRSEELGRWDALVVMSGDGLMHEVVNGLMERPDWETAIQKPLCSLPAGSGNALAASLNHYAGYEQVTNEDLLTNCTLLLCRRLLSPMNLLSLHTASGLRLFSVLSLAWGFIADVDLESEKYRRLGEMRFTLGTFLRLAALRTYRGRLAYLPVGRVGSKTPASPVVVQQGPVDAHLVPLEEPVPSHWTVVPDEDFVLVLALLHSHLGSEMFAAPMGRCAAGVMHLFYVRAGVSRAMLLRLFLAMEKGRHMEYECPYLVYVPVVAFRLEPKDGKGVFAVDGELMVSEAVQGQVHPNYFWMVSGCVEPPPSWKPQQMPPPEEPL

On to `[O-][S+]1CCN(Cc2ccc(-c3ccc4ncnc(Nc5ccc(OCc6cccc(F)c6)c(Cl)c5)c4c3)o2)CC1`, for which the inhibition in assay [1] was 1.32%; in [2], 4.71%; in [3], 0.73%; in [4], 12.8%; in assay [5], 4.15%; in [6], 8.15%. Further, the inhibition in assay [7] came to 9.46%; in assay [8] it was 9.09%; in assay [9], 7.58%; in assay [10] it was 11.3%; in assay [11], 7.12%; in assay [12], 1.83%. Further, the inhibition was 3.84% in assay [13]; 6.03% in [14]; 7.92% in assay [15]; 12.5% in assay [16]; 1.99% in assay [17]; 2.99% in assay [18]. The inhibition in [19] was 8.43%; in [20], 12.2%.
